Key:
Format in all cases: functional
Plasmodium falciparum [1] = assay: GSK_TCMDC: Inhibition of Plasmodium falciparum 3D7 in whole red blood cells, using parasite LDH activity as an index of growth. Test compounds present at 2uM
Plasmodium falciparum [2] = assay: GSK_TCMDC: Inhibition of Plasmodium falciparum Dd2 in whole red blood cells, using parasite LDH activity as an index of growth. Test compounds present at 2uM
HepG2 = assay: GSK_TCMDC: Percent inhibition of human HepG2 cell line. Test compounds present at 10uM.

SMILES	Inhibition (Plasmodium falciparum [1]) [%]	Inhibition (Plasmodium falciparum [2]) [%]	Inhibition (HepG2) [%]
O=C(Nc1ccc(OC2CCN(Cc3ccc(F)cc3)CC2)c(Cl)c1)c1cccs1.O=C(O)C(F)(F)F	95	96	7
COc1ccc(CC(=O)NC2CCN(c3ccnc4cc(Cl)ccc34)C2)cc1.O=C(O)C(F)(F)F (stereo not drawn)	100	88	0
Cl.Fc1cc(Cl)ccc1Nc1ccnc2cc(-c3ccc(CN4CCNCC4)o3)ccc12	100	99	16
CCOc1cccc(C(=O)Nc2nonc2-c2ccc(OC)c(OC)c2)c1	92	95	11
COc1cc2nc(N3CCC(CNC(=O)c4ccc(-c5ccc(C(=O)N(C)C)cc5OCCO)cc4)CC3)nc(N)c2cc1OC	100	8	0
COc1cccc(CCNCCCCCCNCCc2ccc(Cl)cc2)c1.Cl	100	3	32
Cc1c(C(=O)C2CC2CN2CCC(N3CCCCC3)CC2)sc2ccccc12 (stereo not drawn)	94	19	35
O=C(O)C(F)(F)F.O=S(=O)(NCCN1CCCC1)c1ccc(-c2cccc(CNCc3ccsc3)c2)s1	90	43	42
COc1cc(C)c(C(O)CNC(C)CCc2ccccc2)cc1C.Cl (stereo not drawn)	98	98	1
FC(F)(F)c1ccc2[nH]c(-c3ccc(-c4ccc(CNCCN5CCNCC5)cc4)s3)nc2c1.O=C(O)C(F)(F)F	94	79	17
Br.N=C1N=C(N)NC2(CCCCC2)N1OCCCOc1cc(Cl)c(Cl)cc1Cl	94	98	62
Cc1cc(C)n2nc(C(=O)Nc3cc(C(F)(F)F)ccc3N3CCOCC3)nc2n1	94	91	2
COc1cccc(Cc2cnc3nc(N)nc(N)c3c2C)c1	94	76	57
CC(C)CNC(=O)c1cncc(-c2ccc(CNCCCc3ccccc3)cc2)c1.O=C(O)C(F)(F)F	100	73	28
CC(C)n1c(CC2CCN(CC3CCN(C(=O)/C=C/c4ccc(Cl)c(Cl)c4)CC3)CC2)nc2ccccc21	100	23	19
O=C(Nc1ccc(-c2nc3ccccc3[nH]2)cc1)c1ccc(Cl)c([N+](=O)[O-])c1	99	4	6
CNc1c2c(nc3ccc(NC(=O)CCCCCCc4ccccc4)cc13)CCCC2.Cl	100	82	0
Br.COc1cccc(OC)c1OCCCON1C(=N)N=C(N)NC1(C)C	95	96	53
Cc1cnc(C(=O)Nc2cccc(-c3cccc(-c4nc5cccc(C)c5[nH]4)c3)c2)cn1	99	45	15
NCc1cccc(-c2ccc(CNC3CCN(Cc4ccccc4)CC3)cc2)c1.O=C(O)C(F)(F)F	95	3	2
O=C(O)C(F)(F)F.c1ccc(CCNCc2cccc(-c3ccccc3CNCc3ccc4c(c3)OCO4)c2)nc1	90	80	41

SMILES	Inhibition (Plasmodium falciparum [1]) [%]	Inhibition (Plasmodium falciparum [2]) [%]	Inhibition (HepG2) [%]
O=C(Nc1ccc([N+](=O)[O-])cc1)Nc1cc(OCC(F)(F)F)cc(OCC(F)(F)F)c1	100	100	71
O=C(NCc1cccc2ccccc12)[C@@H]1CCCN1C(=O)c1ccc(O)c(-c2ccc(Cl)c(Cl)c2)c1	98	71	0
COc1ccc(C(=O)Nc2cc(Cl)c3c(c2)C2CCCN2CC3)cc1C(F)(F)F.Cl (stereo not drawn)	99	33	35
Cn1nc(C(=O)N2CCC(c3[nH]ncc3Cc3ccccc3)CC2)c2ccccc2c1=O	95	95	5
Cn1nc(C(F)(F)F)c(-c2ccc(Br)cc2)c1NC(=O)Cc1ccccc1F	100	100	6
CCCN(c1ccc(C(F)(F)F)cc1[N+](=O)[O-])S(=O)(=O)C(c1ccccc1)c1ccc(C(F)(F)F)cc1[N+](=O)[O-] (stereo not drawn)	94	49	0
N#Cc1cccc(NC(=O)C2=C(CCc3ccc4c(c3)OCO4)NC(=O)NC2c2cccc(C#N)c2)c1 (stereo not drawn)	96	47	3
O=C(Nc1ccc(Cl)cc1)N[C@H]1CCN(Cc2ccc(OCCCN3CCCCC3)cc2)C1	100	0	29
Fc1ccc2[nH]c(-c3cccc(-c4cccc(CN5CCN(c6ccncc6)CC5)c4)c3)nc2c1.O=C(O)C(F)(F)F	100	99	71
O=c1cc(NCCCNCc2ccc(C(F)(F)F)cc2F)[nH]c2ccccc12	93	48	1
N=C(N)Nc1nc(CCCCCCCCc2csc(NC(=N)N)n2)cs1	100	28	27
C=CCOc1cccc2c1CCN(CCN1CCC(NC(=O)c3ccc(-c4ccc(Cl)cc4)cc3)CC1)C2	93	22	35
Cl.Clc1cc(Br)ccc1-c1ccc(CNCC2CCNCC2)o1	96	39	100
Cc1nc(-c2nc(N3CCC(C(N)=O)CC3)ncc2-c2ccsc2)sc1C	93	33	0
Cl.FC(F)(F)c1cc(Nc2ncnc3ccc(Br)cc23)ccc1OCc1ccccc1	87	9	12
Oc1cccc(-c2nc(-c3ccccc3)c(-c3ccc4oc5ccc(-c6[nH]c(-c7cccc(O)c7)nc6-c6ccccc6)cc5c4c3)[nH]2)c1	91	35	30
O=c1cc(NCCCNCc2cccc(Oc3ccccc3)c2)[nH]c2ccccc12	93	67	0
N#Cc1ccc(N2C[C@@H](OCc3ccccc3)C[C@H]2C(=O)NCCC(c2ccccc2)c2ccccc2)c2ccccc12	93	96	11
COc1ccc(-c2nc(NC(=O)CS(=O)(=O)c3ccc(F)cc3)sc2C)cc1	100	99	20
OC[C@H](Nc1nc(C(Oc2ccccc2)c2ccccc2)nc2[nH]ncc12)c1ccccc1 (stereo partly drawn)	98	45	0
NC(=O)c1cccc(CNCc2ccc(-c3cccc(-c4nc5ccccc5[nH]4)c3)cc2)c1.O=C(O)C(F)(F)F	100	94	29

SMILES	Inhibition (Plasmodium falciparum [1]) [%]	Inhibition (Plasmodium falciparum [2]) [%]	Inhibition (HepG2) [%]
N#Cc1ccc(-c2ccc(C(=O)NCCCCN3CCC(c4ccncc4)CC3)cc2)cc1	94	16	34
Nc1cc(-c2ccc3ccccc3c2)nc2ccccc12	99	52	19
COc1ccc(C2CCN(CCN3CCC(NC(=O)c4ccc(-c5cccc(C(F)(F)F)c5C(F)(F)F)cc4)CC3)CC2)c(OC)c1	100	61	35
Cc1cccc(NC(=S)NC2CCN(CCCCCNC(=O)/C=C/c3ccc(Cl)c(Cl)c3)CC2)c1	97	19	14
NS(=O)(=O)c1ccc(CNc2ccc3ncc(-c4ccc(Cl)cc4)n3n2)cc1	96	99	26
CS(=O)(=O)O.CSc1ccc2ccccc2c1CCNCCCCNCCc1c(SC)ccc2ccccc12	100	60	99
Cc1cc(N)c2cc(NC(=O)c3cc(C(F)(F)F)cc(C(F)(F)F)c3)ccc2n1.Cl	100	99	100
O=C(O)C(F)(F)F.O=S(=O)(NCCN1CCCC1)c1cccc(-c2ccccc2CNC2Cc3ccccc3C2)c1	99	76	35
O=C(O)C(F)(F)F.c1cc(CN2CCN(CCN3CCOCC3)CC2)cc(-c2csc(-c3nc4ccccc4[nH]3)c2)c1	100	99	27
CC(C)C(=O)ONC1=NC(C)(C)N(OCCCOc2cc(Cl)c(Cl)cc2Cl)C(NOC(=O)C(C)C)=N1	92	93	64
CC(C)(C)c1ccc(CNC(=O)/C=C/c2ccc(-c3nc4cc(C(C)(C)C)ccc4[nH]3)cc2)cc1	100	66	35
COc1ccc(Br)cc1C1C2C(=O)N(c3ccc(Br)cc3)C(=O)C2C2(C(=O)O)CC(OCc3ccccc3)CN12 (stereo not drawn)	100	99	16
COc1ccc(CN2CCC(C(=O)Nc3cccc(-c4cccc(Cl)c4)c3)CC2)cc1O	91	0	25
Cl.N=C(NCCCCC1CCCCC1)c1cccc(C(=N)NCCCCC2CCCCC2)n1	100	19	99
CCN(CC)CCN(Cc1ccc(-c2ccc(C(F)(F)F)cc2)cc1)C(=O)Cn1c(CCc2cccc(F)c2F)nc(=O)c2ccc(C(F)(F)F)cc21.O=C(O)C(O)C(O)C(=O)O	99	55	19
CN(C)CCNC(=O)c1cc2c(-c3ccc(Cl)cc3)nn(C)c2s1	98	81	18
COc1ccc(Cl)cc1C(=O)Nc1ccc(-c2nc3ccccc3[nH]2)cc1	92	39	42
CCCNCc1ccc(-c2ccc(CN(CCOC)C(=O)/C=C/c3ccccc3C)cc2)nc1.O=C(O)C(F)(F)F	95	39	13
COc1ccc(-c2cc(C(=O)N3CCc4ccccc43)c3ccccc3n2)cc1OC	85	48	5

From ChEMBL document CHEMBL1157539, “Thousands of chemical starting points for antimalarial lead identification” (Nature, 2010)
